Results: PubChem BioAssay AID720519 (National Center for Advancing Translational Sciences (NCATS), 2013)
Records with an inconclusive call do not appear. Active and inactive are the calls of the source. Calls come from the whole dose curve; as a rule, active = well fitted activation curve with a large enough effect; inconclusive = small, poorly fitted or top-dose-only effect; inactive = flat fitted curve, though single readings scatter.

assay: qHTS for Inhibitors of Cell Surface uPA Generation: Confirmatory Assay for Cherry-picked Compounds; settings: cell surface uPA activity generation, qHTS confirmation; series mostly up to 115 µM; inhibition: at the top concentration; for inhibition: 0% is about no effect
Method in brief: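 RAW 264.7 cells at 4000/well, incubated overnight, then treated with compounds. After 24 h at 37 C, viability was read by ATPlite luminescence. An increase in signal indicates blocked uPA-dependent LF entry.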
Potency is the fitted concentration of half-maximal effect.

inhibition, inactive:
C/C(=N\NC(=O)c1ccccc1)c1c(C)[nH]n(-c2ccccc2)c1=O -3.44%, CCN(c1ccccc1)S(=O)(=O)c1ccc(NC(=O)c2ccco2)cc1 -2.76%, O=C(O)C(Nc1nc(C(F)(F)F)nc2ccccc12)c1ccccc1 (centres undefined) 0.904%, CCCCn1c(N)c(N(Cc2ccccc2OC)C(=O)COc2ccc(C)cc2)c(=O)[nH]c1=O -1.7%, COc1ccc2c(c1)c1nnc(SCC(=O)Nc3ccccc3F)nc1n2C -1.47%, Cn1c(CN2CCCC2)nc2cc(NC(=O)COc3ccccc3)ccc21 -2.79%, COc1ccc(C(=O)NCCCN2CCOCC2)cc1 -1.56%, O=C(NC1CCCC1)c1nc2c(nnn2Cc2ccccc2Cl)c(=O)[nH]1 -2.2%, CS/C(=C\[N+](=O)[O-])Nc1ccccc1 -3.31%, O=C(Nc1ccc(Cl)cc1)Nc1nnc(-c2ccncc2)s1 -3.24%, COc1cccc(NC(=O)c2nnn(CC(=O)Nc3cc(C)cc(C)c3)c2N)c1 1.65%, Cc1ccc(-n2cccc2C(=O)NS(=O)(=O)c2ccc(C)cc2)cc1 0.439%, CC1(C)CC(=O)C=C(c2ccc3ccccc3c2)C1 -0.951%, COc1ccc(C2=NOC(CNC(N)=S)C2)cc1 (centres undefined) -3.56%, CC1(C)CC(=O)C([N+](=O)[O-])=C(NCCCC(=O)O)C1 1.47%, COC(=O)/C(C#N)=C/c1c(N2CCN(c3ccccc3)CC2)nc2c(C)cccn2c1=O -2.02%, COc1ccc(CC(=O)OCC(=O)NNC(=O)c2ccccc2)cc1 -3.04%, CCOC(=O)N1CCN(c2c(NCCCN3CCCCCC3)c(=O)c2=O)CC1 -2.71%, COc1ccc(NC(=O)c2nn(C)c3c2CS(=O)(=O)c2ccccc2-3)cc1 -1.07%, Cc1ccccc1NC(=O)N1CCN(c2ncccn2)CC1 -1.39%, COCCN1C(=O)C(=O)/C(=C(/O)c2ccc(S(=O)(=O)N3CCOCC3)cc2)C1c1cccc([N+](=O)[O-])c1 (centres undefined) -1.81%, O=C(O)CCCC(=O)NCCCCc1ccccc1 -1.53%, COc1ccc(NC(=O)CC(C)CC(=O)NCc2ccccc2)c(OC)c1 (centres undefined) 0.142%, Cc1ccc([C@H]2C(C(=O)O)=CC[C@@H](c3cccc(C)c3)N2S(=O)(=O)c2ccc(C)cc2)cc1 -2.73%, O=C(Nc1ccc(NC(=O)c2ccco2)c(Cl)c1)c1ccccc1 -0.468%, CCn1nc(C)c(CNC(=O)C2CCC(=O)N(CCc3ccc(OC)cc3)C2)c1C (centres undefined) -1.73%, Cc1ccccc1-c1nnc(SCC(=O)NCC2CCCO2)o1 (centres undefined) 0.306%, CCN(CC)CCNC(=O)/C(=C/c1cn(CC)c2ccccc12)NC(=O)c1cc(OC)c(OC)c(OC)c1 0.948%, Oc1ccc(/C=N/Nc2cccc(Cl)n2)c(O)c1 -3.54%, Cc1cnc(C(=O)OCC(=O)Nc2ccc3c(c2)OCCO3)cn1 -0.779%, COCCOC(=O)C1=C(C)NC(=O)NC1c1cccc2ccccc12 (centres undefined) 1.45%, COc1cc(NC(=O)COC(=O)c2cc(S(=O)(=O)N3CCCCC3)ccc2Cl)c(C)cc1[N+](=O)[O-] 0.838%, COc1ccc(CN2CCN(Cc3ccc(C(F)(F)F)cc3)CC2)cc1 -2.64%, CC(=O)c1ccc(N=C2SCCCN2C(=O)C2CCCCC2)cc1 -2.64%, CCC(C)Sc1nnc(NS(=O)(=O)Cc2ccccc2)s1 (centres undefined) -3.03%, CCOC(=O)Cc1csc(NC(=O)Nc2cccc(OC)c2)n1 1.72%, CCc1ccc(NCc2nc(-c3ccccc3)no2)cc1 -0.825%, C=CCNC(=S)NCC=C -0.446%

Potency, active:
C=CC(=O)N1C/C(=C/c2ccccc2)C(=O)/C(=C\c2ccccc2)C1 26.1 µM
